HT1080NT lethal: kills 2HG-producing HT-1080-NT fibrosarcoma cells | HT-1080-NT fibrosarcoma viability, CellTiter-Glo ATP luminescence, 48 h | Potency, µM (doses to about 46.1 µM), inactives show top-dose activity, negative = less viability, hits mostly cytotoxic | actives 1.6% (n = 360,000) | AID 686970;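 further: NT is the 2HG producing partner of a matched IDH1 knockdown line; 0% = DMSO-treated cells and -100% = media-only wells without cells; nearly all actives have a fitted effect of over 55% in size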
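HT-1080-NT; 750 cells/well; 5% FBS RPMI; 48 h compound, 37 degrees C; CellTiter-Glo luminescence; curve fitting and curve-class assignment.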
TDP1 cell noCPT: qHTS for Inhibitors of human tyrosyl-DNA phosphodiesterase 1 (TDP1): qHTS in cells in absence of CPT | DT40 Tdp1-/- hTDP1 cells, no CPT, ATP luminescence, 48 h | Potency, µM (top dose mostly 46.2 µM), for inactives: at the highest dose activity change, negative = growth inhibition, most hits filed as inhibitors | actives 15% (n = 420,000) | AID 686978, 2013; further: on the % scale 0 is the no-effect control and ±100 the full control effect; nearly all actives have a fitted effect of over 55% in size
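No-CPT arm: Tdp1-/-;hTDP1 DT40 cells (400/well) plus compounds, incubated ≥48 hr at 37 °C. Readout CellTiter-Glo luminescence.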
HepG2 tox: kills HepG2 cells in TGF-b inhibitor counter-screen; HepG2 CAGA-GFP viability, ATP luminescence, 18 h; Potency, µM (top dose mostly 46.1 µM), without a hit: at the top dose activity change, negative = cytotoxicity, hits mostly cytotoxic; actives 0.76% (n = 410,000); AID 588856
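CellTiter-Glo luminescence gave cytotoxicity after 18 hours at 37 degrees C. The cells were HepG2 CAGA-GFP in 1% FBS DMEM, stimulated with 500 pg/mL TGF-beta after compound addition. %Activity was normalised to no-cell wells (complete cell-killing) and DMSO (no toxicity), and curves were fitted and classified.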
HT1080 IDH1KD tx: kills HT-1080 cells with IDH1 knockdown. HT-1080 IDH1 knockdown viability, ATP luminescence, 48 h. Potency, µM (highest dose often 46.1 µM), without a hit: at the top dose activity, negative = toxicity, hits mostly cytotoxic. actives 2% (n = 360,000). AID 686971;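 further: 0% = DMSO wells and -100% = cell-free medium wells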
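HT-1080-IDH1KD cells (IDH1 knocked down), 750/well in RPMI with 5% FBS, treated with compound 48 h at 37 degrees C. Viability by CellTiter-Glo luminescence, normalised to DMSO and no-cell wells; concentration-response curves classed.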
TDP1 cell CPT: growth inhibition of DT40 Tdp1-/-;hTDP1 cells with camptothecin (screen for TDP1 inhibitors) | chicken DT40 Tdp1-/-;hTDP1 cells + 20 nM CPT, ATP luminescence, 48 h | Potency, µM (doses to about 46.2 µM), for inactives: at the highest dose activity change, negative = growth inhibition, usual class: inhibitors | AID 686979 | actives 12% (n = 420,000); further: on the % scale 0 is the no-effect control and ±100 the full control effect; nearly all actives have a fitted effect of over 55% in size
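Chicken DT40 Tdp1-/- cells stably complemented with human TDP1 were seeded at 400 cells/well in medium containing 20 nM camptothecin, exposed to pin-transferred compounds, and grown at 37 °C for at least 48 hr. Viability was read as ATP luminescence.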
TGFb inhibitor: blocks TGF-b signaling; actives 1.2% (n = 410,000); Potency, µM (doses to about 46.1 µM), for inactives: top-dose activity, negative = inhibition, actives largely listed as inhibitors; HepG2 CAGA-GFP TGF-b/SMAD3 reporter, GFP fluorescence, 18 h; TGF-beta stimulated, 500 pg/mL final; further: on the % scale 0 is the no-effect control and ±100 the full control effect; nearly all actives have a fitted effect of over 65% in size
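HEPG2 CAGA-GFP reporter cells (1000/well, DMEM with 1% FBS) received compounds, then recombinant TGF-beta at 500 pg/mL final for 18 hours at 37 degrees C. Per-cell GFP summed per well was normalised to unstimulated and stimulated DMSO controls before curve fitting.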
Starred values were filed as active, the others as inactive; ? = inconclusive; . = no result shown; [ ] = dose if it differs, or a comment. A selection: hits, their analogues and other compounds. The true share with any hit is near 17%. The call rests on the fitted dose curve; in most records, active means well fitted curve in the direction sought with a large enough effect; inconclusive means small, poorly fitted or top-dose-only effect, or another doubt; inactive means no such curve, though single readings can be large; an effect the other way counts as inactive or inconclusive. Potency means the concentration at half of the fitted maximal effect.

SMILES	HT1080NT lethal	TDP1 cell noCPT	HepG2 tox	HT1080 IDH1KD tx	TDP1 cell CPT	TGFb inhibitor
COc1ccc(C(=O)Nc2ccc3oc(-c4ccc(OC)cc4)nc3c2)cc1	.	-20%	3%	.	5%	0%
CC1(C)CC2(CC(c3ccccc3)Oc3cc(O)ccc32)NC(=S)N1 (stereo not drawn)	2%	21µM*	1%	7%	21µM*	?
CCc1ccc(-n2c(C)cc(/C=N/NC(=O)OC)c2C)cc1	-12%	26µM*	-14%	-1%	?	?
CCN(Cc1ccncc1)Cc1cn[nH]c1-c1ccc(OC)cc1F	1%	?	-11%	-8%	-26%	2%
Cc1nn(-c2ccccc2)c(C)c1NC(=O)COc1ccc2ccccc2c1	-25%	18µM*	-10%	?	16µM*	?
O=c1nc2ccc(Cl)cn2c2ccc(S(=O)(=O)N3CCOCC3)cc12	10%	-13%	-13%	1%	2%	4%
Cc1ccc(S(=O)(=O)Nc2ccc(O)c3ccccc23)c(C)c1	29µM*	5.2µM*	-95%	?	3.7µM*	?
Cc1ccc2nc(-c3cccnc3)cc(C(=O)N3CCN(c4ccc([N+](=O)[O-])cc4)CC3)c2c1	0%	18µM*	-36%	2%	16µM*	5%
CCn1c(SCC(=O)N2CCN(c3ccc(F)cc3)CC2)nc2ccccc2c1=O	-6%	?	-6%	0%	21µM*	-4%
O=C1CCC(C(=O)OCC(=O)c2ccccc2)N1 (stereo not drawn)	17%	-24%	-4%	17%	?	?
CCOCCCN1CN(Cc2ccccc2)CNC1=S	-5%	6%	1%	-1%	8%	-23%
COc1ccc(C(C)=O)cc1Cn1cnc2c(cnn2C)c1=O	3%	?	0%	6%	?	-3%
Nc1nc2[nH]c(=O)[nH]c2c(=O)[nH]1	.	7%	.	.	-10%	.
C#CCNC(=O)C[C@@H]1C[C@@]2(C(=O)OC)CC(C)(C)CC=C2N(Cc2ccccc2)C1=O	7%	?	.	6%	?	.
O=C(COC(=O)CNC(=O)C1CCCCC1)NCc1ccc(Cl)cc1	-3%	-3%	-37%	5%	-4%	-11%
O=C(NC(=S)Nc1cccc(Cl)c1N1CCCCC1)c1ccc2c(c1)OCCO2	11%	?	1%	4%	3.3µM*	?
O=C(CSc1cn(CCNC(=O)c2ccccc2)c2ccccc12)NCc1ccco1	-16%	?	0%	-3%	26µM*	0%
CC(C)C[C@H](N)c1nnc(SCc2ccc(Cl)cc2Cl)o1	.	.	-38%	.	.	?
COCCCNC(=O)CSc1nc2c(sc3ccccc32)c(=O)n1CCc1ccc(OC)c(OC)c1	.	5.2µM*	4%	.	?	2%
CC(=O)N1CCc2cc(S(=O)(=O)CCC(=O)N3CCN(c4cccc(C)c4C)CC3)ccc21	.	15µM*	-3%	.	16µM*	-4%
COc1ccc(C(=O)COC(=O)[C@H](C)Nc2ccc(C(F)(F)F)cc2[N+](=O)[O-])c(OC)c1	6%	-10%	0%	6%	-5%	16%
O=C(NNC(=O)c1ccccc1O)c1ccc(Cl)cc1	?	16µM*	-26%	?	18µM*	-9%
COc1ccc(-c2csc3ncnc(N4CCN(C(=O)c5ccco5)CC4)c23)cc1	-20%	?	-3%	-21%	23µM*	?
COc1ccc(C(=O)Nc2nnc(SCc3cc(=O)n4cc(Cl)ccc4n3)s2)cc1	.	-7%	0%	.	-10%	-6%
CCCSc1ccc([C@@H]2[C@H]3C(=O)N(CC)C(=O)[C@H]3[C@]3(C(=O)OC)CCCCN23)cc1	-4%	16µM*	-32%	-1%	?	-8%
SMILES	HT1080NT lethal	TDP1 cell noCPT	HepG2 tox	HT1080 IDH1KD tx	TDP1 cell CPT	TGFb inhibitor
O=C(Nc1ccccc1C(=O)N1CCN(c2ccccc2)CC1)c1ccco1	0%	-3%	5%	2%	0%	-2%
Cc1ccc(-n2c(SCC(=O)N3CCCc4ccccc43)nc3c([nH]c4ccccc43)c2=O)cc1	.	-20%	1%	.	-10%	-15%
Cc1cc2c(N=O)c(NO)ccc2[nH]1	-19%	6.5µM*	-25%	?	7.3µM*	?
CSc1ccc(/C=C/C(=O)c2ccc(NC(=O)C(C)C)cc2)cc1	?	?	14µM*	?	?	-13%
CCC1CN(C(=O)N2CCC(C(=O)NCc3cccs3)CC2)c2cc(C)ccc2O1 (stereo not drawn)	.	23µM*	-22%	.	18µM*	-15%
CCN(CC)C(=O)C1=C(C)N(CCC2=CCCCC2)C(=O)C(CC(=O)NC(c2ccccc2)c2ccccc2)C1 (stereo not drawn)	-10%	?	-18%	-8%	18µM*	?
CCn1c(=N)n(CC(=O)C(C)(C)C)c2ccccc21	7.1µM*	?	-28%	7.9µM*	-26%	?
O=c1c2cc3c(=O)n(-c4ccccc4O)c(=O)c3cc2c(=O)n1-c1ccccc1O	?	3%	-15%	?	11%	-6%
OC[C@@H]1CN(Cc2cccc(C(F)(F)F)c2)C[C@H](n2cnc3c(NCc4ccco4)ncnc32)O1	-16%	?	-42%	-17%	18µM*	-11%
CCOc1cccc2sc(N(CCN(CC)CC)C(=O)c3ccc(S(=O)(=O)N4CCCC4)cc3)nc12	-5%	?	-3%	-6%	?	-7%
COc1ccc(S(=O)(=O)Nc2cc3c4c(c2)CCC(=O)N4CCC3)cc1C	-8%	?	-35%	-16%	16µM*	?
COc1ccc(C(=O)N2CCC(CCC(=O)Nc3cccc(C)c3)CC2)cc1	-9%	-23%	-29%	0%	-4%	0%
CN(C)CCCN=c1cc(-c2ccccc2)oc2ccc(Cl)cc12	0%	?	-49%	-11%	10µM*	?
COc1ccc(C(=O)C2CCCN(C/C=C/c3ccccc3OC)C2)c(OC)c1 (stereo not drawn)	-14%	2.6µM*	-39%	?	21µM*	?
O=S(=O)(NCc1ccccc1)c1ccc(Cl)cc1	-9%	-7%	-13%	-1%	-7%	-2%
CCOC(=O)c1nnn(C(CC)C(=O)Nc2ccc(F)cc2)c1C(=O)OCC (stereo not drawn)	.	-13%	1%	.	-8%	?

Screening results deposited in PubChem by National Center for Advancing Translational Sciences (NCATS).
